Reference: PubChem BioAssay (EPA / NIEHS)
Calls of active or inactive are those of the source. Rule for the calls: active = hit-call score of the fitted dose curve at least 0.9, where 1 is the maximum; inactive = score below 0.9.

Columns and labels:
Conditions in all cases: mRNA level, 48 h; actives raise or lower the signal
[1] = read-out: adenosine kinase (ADK) gene, ADK (gene 132); experiment: LTEA_HepaRG_ADK: Life Technologies and Expression Analysis (LTEA) Assay for adenosine kinase (ADK) gene using HepaRG (AID 2283471)
Outline: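 ADK expression quantified by qRT-PCR, normalised to three housekeeping genes, after 48 h exposure of HepaRG cells to eight concentrations (top 100 uM, half-log steps, duplicate, 0.5% DMSO). Up- or down-regulation fitted relative to vehicle.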

[2] = read-out: Alpha-fetoprotein (AFP) gene, AFP (gene 174); experiment: LTEA_HepaRG_AFP: Life Technologies and Expression Analysis (LTEA) Assay for Alpha-fetoprotein (AFP) gene using HepaRG (AID 2283472)
Outline: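 HepaRG, single lot; 48 h post-plating -> serum-free induction medium; cpd 8-pt, 100 uM top, half-log, 0.5% DMSO, duplicate, 48 h. RNA -> qRT-PCR AFP, norm ACTB/GAPDH/POLR2A. Bidirectional fit vs DMSO.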

BCL2L11 (gene 10018) = experiment: LTEA_HepaRG_BCL2L11: Life Technologies and Expression Analysis (LTEA) Assay for Bcl-2 (BCL2L11) gene using HepaRG (AID 2283473)
Outline: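 Differentiated human HepaRG cells in serum-free induction medium were exposed in duplicate for 48 h to eight concentrations (top 100 uM, half-log steps, 0.5% DMSO). BCL2L11 mRNA was quantified by TaqMan qRT-PCR, normalized to ACTB/GAPDH/POLR2A, bidirectional fit versus DMSO.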

[3] = read-out: Apolipoprotein A-V (APOA5) gene, APOA5 (gene 116519); experiment: LTEA_HepaRG_APOA5: Life Technologies and Expression Analysis (LTEA) Assay for Apolipoprotein A-V (APOA5) gene using HepaRG (AID 2283474)
Outline: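 Differentiated human HepaRG cells were exposed in duplicate for 48 h to eight half-log concentrations from 100 uM in 0.5% DMSO. APOA5 mRNA was quantified by TaqMan qRT-PCR, normalized to ACTB, GAPDH and POLR2A, and fitted bidirectionally against DMSO.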

[4] = read-out: Apoptosis regulator Bcl-2 (Homo sapiens) (UniProt P10415); experiment: LTEA_HepaRG_BCL2: Life Technologies and Expression Analysis (LTEA) Assay for Bcl-2 gene using HepaRG (AID 2283475)
Outline: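 HepaRG, plated 48 h then switched to serum-free induction medium; dosed 48 h, 8 conc. (max 100 uM, half-log steps), duplicate, 0.5% DMSO. Lysis in RLT, RNA isolated, TaqMan qRT-PCR for BCL2; ACTB/GAPDH/POLR2A normalisation; bidirectional fit vs DMSO.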

[5] = read-out: Bcl-2 (BID) gene, BID (gene 637); experiment: LTEA_HepaRG_BID: Life Technologies and Expression Analysis (LTEA) Assay for Bcl-2 (BID) gene using HepaRG (AID 2283476)
Outline: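 Transcript levels of BID, measured by qRT-PCR and normalized to three housekeeping genes, were fitted bidirectionally against DMSO controls. Cells were HepaRG, dosed 48 h at up to 100 uM.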

Caspase-3 (Homo sapiens) = Caspase-3 (Homo sapiens) (UniProt P42574); experiment: LTEA_HepaRG_CASP3: Life Technologies and Expression Analysis (LTEA) Assay for cysteine-aspartic acid protease (CASP3) using HepaRG (AID 2283477)
Outline: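 Differentiated human HepaRG cells in serum-free induction medium were exposed 48 h to 8-point half-log concentrations from 100 uM (0.5% DMSO vehicle). CASP3 mRNA was measured by qRT-PCR, normalised to ACTB, GAPDH and POLR2A, with bidirectional fitting against DMSO.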

[6] = read-out: Cytochrome P450 (CYP24A1), CYP24A1 (gene 1591); experiment: LTEA_HepaRG_CYP24A1: Life Technologies and Expression Analysis (LTEA) Assay for Cytochrome P450 (CYP24A1) using HepaRG (AID 2283478)
Outline: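 Differentiated HepaRG cells, pre-cultured 48 h, were exposed in duplicate for 48 h in serum-free induction medium to 8 half-log concentrations (top 100 uM, 0.5% DMSO). CYP24A1 mRNA was quantified by TaqMan qRT-PCR, normalized to ACTB/GAPDH/POLR2A, fitted bidirectionally versus DMSO.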

[7] = read-out: Cytochrome P450 (CYP1A2), CYP1A2 (gene 1544); experiment: LTEA_HepaRG_CYP1A2: Life Technologies and Expression Analysis (LTEA) Assay for Cytochrome P450 (CYP1A2) using HepaRG (AID 2283479)
Outline: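 Differentiated human HepaRG cells in serum-free induction medium were exposed in duplicate for 48 h to 8-point half-log concentrations up to 100 uM in 0.5% DMSO. CYP1A2 mRNA measured by qRT-PCR, normalized to ACTB, GAPDH, POLR2A; bidirectional fit vs DMSO.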

[8] = read-out: cysteine-aspartic acid protease (CASP8), CASP8 (gene 841); experiment: LTEA_HepaRG_CASP8: Life Technologies and Expression Analysis (LTEA) Assay for cysteine-aspartic acid protease (CASP8) using HepaRG (AID 2283480)
Outline: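 HepaRG, 48 h exposure, duplicate wells; 8 conc, half-log from 100 uM, 0.5% DMSO. Serum-free induction medium. CASP8 mRNA by TaqMan qRT-PCR, norm. ACTB/GAPDH/POLR2A; gain/loss fitted vs DMSO.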

[9] = read-out: Cytochrome P450 (CYP2B6), CYP2B6 (gene 1555); experiment: LTEA_HepaRG_CYP2B6: Life Technologies and Expression Analysis (LTEA) Assay for Cytochrome P450 (CYP2B6) using HepaRG (AID 2283481)
Outline: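 Differentiated HepaRG cells, serum-free induction medium, exposed 48 h in duplicate to 8-point half-log concentrations from 100 uM in 0.5% DMSO. CYP2B6 mRNA by qRT-PCR, normalized to ACTB, GAPDH, POLR2A; bidirectional fit versus DMSO.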

[10] = read-out: Cytochrome P450 2C19 (Homo sapiens) (UniProt P33261); experiment: LTEA_HepaRG_CYP2C19: Life Technologies and Expression Analysis (LTEA) Assay for CYP2C19 using HepaRG (AID 2283482)
Outline: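 Differentiated human HepaRG cells were exposed for 48 h in serum-free induction medium to 8 concentrations (top 100 uM, half-log steps, 0.5% DMSO). CYP2C19 mRNA was measured by qRT-PCR, normalized to ACTB/GAPDH/POLR2A, and fitted bidirectionally against DMSO.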

CYP2C8 (gene 1558) = experiment: LTEA_HepaRG_CYP2C8: Life Technologies and Expression Analysis (LTEA) Assay for CYP2C8 using HepaRG (AID 2283483)
Outline: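 CYP2C8 mRNA induction or loss, by qRT-PCR normalized to ACTB/GAPDH/POLR2A, is read in HepaRG cells after 48 h treatment. Concentrations run from 100 uM down in half-log dilutions, with 0.5% DMSO as vehicle and baseline.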

CYP2C9 (gene 1559) = experiment: LTEA_HepaRG_CYP2C9: Life Technologies and Expression Analysis (LTEA) Assay for CYP2C9 using HepaRG (AID 2283484)
Outline: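 Cells plated 48 h, switched to serum-free induction medium, then treated in duplicate for 48 h at eight concentrations (max 100 uM, 0.5% DMSO). RNA then analysed by qRT-PCR for CYP2C9; curves fitted in both directions relative to DMSO.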

CYP2E1 (gene 1571) = experiment: LTEA_HepaRG_CYP2E1: Life Technologies and Expression Analysis (LTEA) Assay for CYP2E1 using HepaRG (AID 2283485)
Outline: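 Human liver line HepaRG, plated 48 h, then serum-free induction medium + chemical x 48 h; 8-pt CRC from 100 uM, half-log, 0.5% DMSO, n=2. Readout: CYP2E1 mRNA qRT-PCR vs ACTB/GAPDH/POLR2A; bidirectional fit vs DMSO.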

CYP4A11 (gene 1579) = experiment: LTEA_HepaRG_CYP4A11: Life Technologies and Expression Analysis (LTEA) Assay for CYP4A11 using HepaRG (AID 2283486)
Outline: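 Differentiated HepaRG cells, serum-free induction medium, exposed 48 h in duplicate to 8-point half-log series from 100 uM in 0.5% DMSO. CYP4A11 mRNA measured by qRT-PCR, normalized to ACTB, GAPDH, POLR2A; bidirectional fit versus DMSO.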

[11] = read-out: Cytochrome P450 3A4 (Homo sapiens) (UniProt P08684); experiment: LTEA_HepaRG_CYP3A4: Life Technologies and Expression Analysis (LTEA) Assay for CYP3A4 using HepaRG (AID 2283487)
Outline: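 Differentiated HepaRG cells, plated 48 h, then dosed 48 h in serum-free induction medium with 0.5% DMSO, 8 half-log concentrations up to 100 uM, duplicate. CYP3A4 mRNA by qRT-PCR, normalized to ACTB/GAPDH/POLR2A; bidirectional fit versus DMSO.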

[12] = read-out: DNA damage-inducible transcript 3 (DDIT3), DDIT3 (gene 1649); experiment: LTEA_HepaRG_DDIT3: Life Technologies and Expression Analysis (LTEA) Assay for DNA damage-inducible transcript 3 (DDIT3) using HepaRG (AID 2283488)
Outline: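 HepaRG plated 48 h, switched to serum-free induction medium, dosed 48 h (100 uM top, half-log, 8 pts, 0.5% DMSO, n=2); RNA isolated; DDIT3 by qRT-PCR; bidirectional curve fit vs DMSO.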

[13] = read-out: Pro-epidermal growth factor (Homo sapiens) (UniProt P01133); experiment: LTEA_HepaRG_EGF: Life Technologies and Expression Analysis (LTEA) Assay for Epidermal growth factor (EGF) using HepaRG (AID 2283489)
Outline: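 Differentiated human HepaRG cells, plated 48 h then switched to serum-free induction medium, were exposed for 48 h to test chemicals (8-point half-log series, top 100 uM, 0.5% DMSO). EGF mRNA was quantified by qRT-PCR, normalized to ACTB, GAPDH, POLR2A.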

[14] = read-out: Early growth response protein 1 (EGR1) transcription factor, EGR1 (gene 1958); experiment: LTEA_HepaRG_EGR1: Life Technologies and Expression Analysis (LTEA) Assay for Early growth response protein 1 (EGR1) transcription factor using HepaRG (AID 2283490)
Outline: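 Read-out is EGR1 mRNA level by qRT-PCR, normalized to three housekeeping genes and analysed for gain or loss of signal against 0.5% DMSO. Source cells: human HepaRG, treated 48 h at up to 100 uM in half-log dilutions.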

Measured: AC50

Chain of Cytochrome P450 2C19 (Homo sapiens) (P33261 whole entry, looked up): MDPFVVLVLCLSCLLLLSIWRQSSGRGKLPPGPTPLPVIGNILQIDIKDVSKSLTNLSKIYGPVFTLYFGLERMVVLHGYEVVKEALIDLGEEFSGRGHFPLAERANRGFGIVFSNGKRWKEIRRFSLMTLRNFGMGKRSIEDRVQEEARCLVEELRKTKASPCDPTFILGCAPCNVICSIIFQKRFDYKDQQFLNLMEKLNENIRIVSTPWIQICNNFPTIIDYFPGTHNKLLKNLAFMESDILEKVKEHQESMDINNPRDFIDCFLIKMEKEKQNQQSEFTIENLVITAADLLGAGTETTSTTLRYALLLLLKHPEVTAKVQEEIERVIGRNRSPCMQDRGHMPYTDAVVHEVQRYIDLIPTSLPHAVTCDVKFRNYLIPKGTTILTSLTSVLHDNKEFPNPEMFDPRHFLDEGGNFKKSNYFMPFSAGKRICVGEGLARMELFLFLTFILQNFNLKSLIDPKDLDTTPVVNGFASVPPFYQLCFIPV
Chain of Cytochrome P450 3A4 (Homo sapiens) (P08684 whole entry, looked up): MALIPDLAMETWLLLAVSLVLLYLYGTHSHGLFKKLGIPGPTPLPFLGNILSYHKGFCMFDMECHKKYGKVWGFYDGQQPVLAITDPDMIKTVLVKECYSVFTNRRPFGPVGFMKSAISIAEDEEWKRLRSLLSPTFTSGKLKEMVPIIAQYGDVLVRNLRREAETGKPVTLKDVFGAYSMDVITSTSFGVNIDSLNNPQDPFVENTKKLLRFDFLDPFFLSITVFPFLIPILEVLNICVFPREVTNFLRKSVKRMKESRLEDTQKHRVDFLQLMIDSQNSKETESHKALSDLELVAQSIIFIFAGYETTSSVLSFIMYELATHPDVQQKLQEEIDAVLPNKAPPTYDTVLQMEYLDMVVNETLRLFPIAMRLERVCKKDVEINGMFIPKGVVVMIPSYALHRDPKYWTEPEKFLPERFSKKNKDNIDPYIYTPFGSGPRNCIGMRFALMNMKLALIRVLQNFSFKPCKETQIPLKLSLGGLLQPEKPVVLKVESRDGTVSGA
Chain of Apoptosis regulator Bcl-2 (Homo sapiens) (P10415 whole entry, looked up): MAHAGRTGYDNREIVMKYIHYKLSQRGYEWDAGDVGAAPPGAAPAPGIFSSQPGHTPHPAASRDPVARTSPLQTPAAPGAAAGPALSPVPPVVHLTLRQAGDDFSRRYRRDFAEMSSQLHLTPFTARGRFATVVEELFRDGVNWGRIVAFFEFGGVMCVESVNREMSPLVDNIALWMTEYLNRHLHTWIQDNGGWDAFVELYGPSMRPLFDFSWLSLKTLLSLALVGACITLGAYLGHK
Chain of Caspase-3 (Homo sapiens) (P42574 whole entry, looked up): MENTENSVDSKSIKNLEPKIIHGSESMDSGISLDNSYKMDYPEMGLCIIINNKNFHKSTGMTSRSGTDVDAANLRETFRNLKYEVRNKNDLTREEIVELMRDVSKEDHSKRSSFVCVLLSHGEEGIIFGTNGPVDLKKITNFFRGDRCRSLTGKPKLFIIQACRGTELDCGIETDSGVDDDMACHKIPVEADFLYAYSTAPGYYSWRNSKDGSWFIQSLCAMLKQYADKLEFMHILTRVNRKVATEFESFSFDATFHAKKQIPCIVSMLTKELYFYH

CCSC(=O)N1CCCCCC1
active: [9] 2.93 µM | [11] 30 µM
inactive: all other assays above

CC1(C)C(C(=O)OC(C#N)c2cccc(Oc3ccccc3)c2)C1(C)C (stereo not given)
active: [7] 39.6 µM | [9] 67.6 µM | [10] 50 µM | CYP2E1 (gene 1571) 9.92 µM | CYP4A11 (gene 1579) 50 µM | [11] 50 µM
inactive: all other assays above

CO/N=C(/C1=NOCCO1)c1ccccc1Oc1ncnc(Oc2ccccc2Cl)c1F
active: [2] 18.2 µM | BCL2L11 (gene 10018) 27.7 µM | [3] 23.6 µM | [4] 29.7 µM | [7] 13.1 µM | [9] 21.1 µM | [10] 29.5 µM | CYP2C8 (gene 1558) 25.8 µM | CYP2C9 (gene 1559) 25.2 µM | CYP2E1 (gene 1571) 7.94 µM | CYP4A11 (gene 1579) 14.2 µM | [11] 30.5 µM | [12] 25.1 µM | [14] 12.7 µM
inactive: [1] | [5] | Caspase-3 (Homo sapiens) | [6] | [8] | [13]

CCOP(=S)(OCC)Oc1nc(Cl)n(C(C)C)n1
active: [2] 21.2 µM | [3] 21.4 µM | [7] 11.3 µM | [9] 1.78 µM | [10] 12.7 µM | CYP2E1 (gene 1571) 26.5 µM | CYP4A11 (gene 1579) 42.3 µM | [11] 4.55 µM
inactive: all other assays above

CS(=O)(=O)c1ccc(C(=O)C2C(=O)CCCC2=O)c([N+](=O)[O-])c1
active: [7] 18.4 µM
inactive: all other assays above

COP(=O)(OC)O/C(C)=C/C(=O)N(C)C
inactive: all assays above
